Measurements taken from ChEMBL document CHEMBL1157539, “Thousands of chemical starting points for antimalarial lead identification” (Nature, 2010).

These compounds were tested on Plasmodium falciparum (assay: GSK_TCMDC: Inhibition of Plasmodium falciparum 3D7 in whole red blood cells, using parasite LDH activity as an index of growth. Test compounds present at 2uM).
Assay type: functional

| SMILES | Inhibition |
| --- | --- |
| COc1cccc(CNC(=O)c2cccc(-c3ccc(CN4CCC(N5CCCC5)CC4)cc3)n2)c1.O=C(O)C(F)(F)F | 100% |
| CCOc1ccc(N(CC)S(=O)(=O)c2cc(Br)cc3c2N(C(=O)C2CC2)CC3)cc1 | 99% |
| OC(CNCc1ccccc1Oc1ccccc1)c1cc(Br)cs1 (stereo not given) | 94% |
| Clc1cccc(C23N/C(=N\c4nc5ccccc5[nH]4)NC2(c2ccccc2)N/C(=N\c2nc4ccccc4[nH]2)N3)c1 (stereo not given) | 85% |
| Nc1cccc(CNCc2cccc(-c3csc(-c4nc5ccccc5[nH]4)c3)c2)c1.O=C(O)C(F)(F)F | 100% |
| O=C(Nc1ccc(Cl)cc1)c1ccc(CN2CCCN(Cc3ccsc3)CC2)cc1.O=C(O)C(F)(F)F | 88% |
| CN1CCc2cc(I)c(O)cc2C1Cc1ccccc1Cl.Cl (stereo not given) | 98% |
| Cc1cc(Nc2ccc(O)cc2)nc2cccc(O)c12 | 99% |
| O=C(COc1cccc([N+](=O)[O-])c1)Nc1ccc(-c2nc3ccccc3[nH]2)cc1 | 99% |
| O=C(/C=C/c1ccc(Cl)c(Cl)c1)NC1CCC(CN2CCC(c3c[nH]c4ccncc34)CC2)CC1 (stereo not given) | 100% |
| CC(=O)Nc1ccc(Nc2cc(C)nc(Nc3ccc(NC(C)=O)cc3)n2)cc1 | 99% |
| O=C(Nc1cccc(CN2CCCN(Cc3cccc(O)c3)CC2)c1)c1ccc(-c2ccccc2)cc1.O=C(O)C(F)(F)F | 100% |
| CCN1CCC(N(Cc2ccc(-c3ccc(C(F)(F)F)cc3)cc2)C(=O)Cn2c(CCc3cccc(F)c3F)cc(=O)c3ccc(OCc4ccccc4)cc32)CC1.O=C(O)C(O)C(O)C(=O)O | 100% |
| Cc1nc(-c2cccc(C(=O)NC3CCC(CCN4CCc5ccc(-c6cccnc6)cc5CC4)CC3)c2)no1.Cl (stereo not given) | 98% |
| COc1cc(SC)c(Br)cc1-c1nc2ccncc2[nH]1 | 91% |
| CC(C)C[C@H](NC(=O)c1cc2ccccc2s1)C(=O)N[C@H]1CCN(Cc2ccc(OC3CCN(C)C3)c(Cl)c2)C1.O=C(O)C(F)(F)F (stereo not given in full) | 97% |
| Cc1cc(=NN=Cc2ccccc2Cl)c2ccccc2[nH]1 | 100% |
| CCN(CC)CCCNc1nccc(N2CCc3ncnc(Nc4ccc(OCc5cccc(F)c5)c(Cl)c4)c3C2)n1 | 100% |
| COc1ccc(C2N=C(N)N=C(N)N2c2ccc(Cl)cc2)cc1OC.Cl (stereo not given) | 85% |
| O=C(Nc1ccc(Cl)cc1)N[C@H]1CCN(CCCCCNC(=O)C2CC2c2ccc(Cl)c(Cl)c2)C1 (stereo not given in full) | 96% |

| SMILES | Inhibition |
| --- | --- |
| CC(C)CCNC(=O)c1cnc2c(O)cccc2c1Nc1cccc(NC(=O)c2ccc(F)cc2)c1.O=C(O)C(F)(F)F | 93% |
| CC(NCCc1cccc(Cl)c1)C(O)c1ccc(OCCCCCCOc2ccc(C(O)C(C)NCCc3cccc(Cl)c3)cc2)cc1 (stereo not given) | 100% |
| CCCCOc1ccc(N2C(N)=NC(N)=NC2(C)C)cc1.Cl | 97% |
| CC(CN(C)C)C(=O)Nc1ccc(-c2ccc(-c3nc4cc(C(F)(F)F)ccc4[nH]3)cc2)cc1 (stereo not given) | 100% |
| Cc1nc(-c2nc(N3CCOCC3)ncc2-c2ccsc2)sc1C | 89% |
| COc1cc2c(cc1OC)CC(NCCCCCCNCCc1ccc(Cl)cc1)CC2.Cl (stereo not given) | 98% |
| COc1ccc(-c2ccccc2CNc2nc(NCCc3ccc(O)cc3)nc(N3CCNCC3)n2)cc1.O=C(O)C(F)(F)F | 86% |
| CCCOc1ccc(NC(=O)c2cccs2)cc1Cl | 88% |
| CCC(C)CN1CCN(c2cc(NC(=O)c3cccs3)ccn2)C(C)C1.O=C(O)C(F)(F)F (stereo not given) | 88% |
| CCCCN(C(=O)c1ccccc1Cl)c1nnc(-c2ccccc2C)s1 | 90% |
| OCCn1c(CNCCCNc2nc3ccccc3[nH]2)cc2c(Cl)cc(Cl)cc21 | 95% |
| O=[N+]([O-])c1ccc(/C=N/O)nc1 | 80% |
| COc1cc2nc(NCCc3ccccc3)nc(NCCc3ccccc3)c2cc1OC | 100% |
| O=C(NC1CC1)c1ccc(N2CCC(Cc3ccccc3)CC2)c([N+](=O)[O-])c1 | 96% |
| Cn1ccc2c3c(N)nc(N)nc3ccc21 | 91% |
| O=C(O)C(F)(F)F.c1cc(CNCCc2ccncc2)cc(-c2cccc(-c3nc4ccccc4[nH]3)c2)c1 | 100% |
| CCOc1ccc(OCC)c(N2CCN(CCCCNC(=O)c3ccc(NC(=O)c4ccc(Cl)cc4)cc3)CC2)c1 | 97% |
| O=C(Nc1ccc(C(F)(F)F)cc1)c1cccc(S(=O)(=O)NCC2CCCN(CC3CCCCC3)C2)c1.O=C(O)C(F)(F)F (stereo not given) | 97% |
| COCCN1CCC(N(CC2(O)CCN(c3ccc(C(F)(F)F)cc3)CC2)C(=O)Cn2c(SCc3cccc(F)c3F)cc(=O)c3ccccc32)CC1 | 94% |
| COc1cc2nc(N3CCC(c4ccccc4)CC3)nc(NCc3ccc(=O)[nH]c3)c2cc1OC | 100% |

The compounds below were run on Plasmodium falciparum (assay: GSK_TCMDC: Inhibition of Plasmodium falciparum Dd2 in whole red blood cells, using parasite LDH activity as an index of growth. Test compounds present at 2uM).
Assay type: functional

| SMILES | Inhibition |
| --- | --- |
| COc1cccc(CNC(=O)c2cccc(-c3ccc(CN4CCC(N5CCCC5)CC4)cc3)n2)c1.O=C(O)C(F)(F)F | 76% |
| CCOc1ccc(N(CC)S(=O)(=O)c2cc(Br)cc3c2N(C(=O)C2CC2)CC3)cc1 | 97% |
| OC(CNCc1ccccc1Oc1ccccc1)c1cc(Br)cs1 (stereo not given) | 79% |
| Clc1cccc(C23N/C(=N\c4nc5ccccc5[nH]4)NC2(c2ccccc2)N/C(=N\c2nc4ccccc4[nH]2)N3)c1 (stereo not given) | 88% |
| Nc1cccc(CNCc2cccc(-c3csc(-c4nc5ccccc5[nH]4)c3)c2)c1.O=C(O)C(F)(F)F | 63% |
| O=C(Nc1ccc(Cl)cc1)c1ccc(CN2CCCN(Cc3ccsc3)CC2)cc1.O=C(O)C(F)(F)F | 1% |
| CN1CCc2cc(I)c(O)cc2C1Cc1ccccc1Cl.Cl (stereo not given) | 96% |
| Cc1cc(Nc2ccc(O)cc2)nc2cccc(O)c12 | 28% |
| O=C(COc1cccc([N+](=O)[O-])c1)Nc1ccc(-c2nc3ccccc3[nH]2)cc1 | 5% |
| O=C(/C=C/c1ccc(Cl)c(Cl)c1)NC1CCC(CN2CCC(c3c[nH]c4ccncc34)CC2)CC1 (stereo not given) | 96% |
| CC(=O)Nc1ccc(Nc2cc(C)nc(Nc3ccc(NC(C)=O)cc3)n2)cc1 | 65% |
| O=C(Nc1cccc(CN2CCCN(Cc3cccc(O)c3)CC2)c1)c1ccc(-c2ccccc2)cc1.O=C(O)C(F)(F)F | 66% |
| CCN1CCC(N(Cc2ccc(-c3ccc(C(F)(F)F)cc3)cc2)C(=O)Cn2c(CCc3cccc(F)c3F)cc(=O)c3ccc(OCc4ccccc4)cc32)CC1.O=C(O)C(O)C(O)C(=O)O | 86% |
| Cc1nc(-c2cccc(C(=O)NC3CCC(CCN4CCc5ccc(-c6cccnc6)cc5CC4)CC3)c2)no1.Cl (stereo not given) | 4% |
| COc1cc(SC)c(Br)cc1-c1nc2ccncc2[nH]1 | 9% |
| CC(C)C[C@H](NC(=O)c1cc2ccccc2s1)C(=O)N[C@H]1CCN(Cc2ccc(OC3CCN(C)C3)c(Cl)c2)C1.O=C(O)C(F)(F)F (stereo not given in full) | 65% |
| Cc1cc(=NN=Cc2ccccc2Cl)c2ccccc2[nH]1 | 30% |
| CCN(CC)CCCNc1nccc(N2CCc3ncnc(Nc4ccc(OCc5cccc(F)c5)c(Cl)c4)c3C2)n1 | 95% |
| COc1ccc(C2N=C(N)N=C(N)N2c2ccc(Cl)cc2)cc1OC.Cl (stereo not given) | 4% |
| O=C(Nc1ccc(Cl)cc1)N[C@H]1CCN(CCCCCNC(=O)C2CC2c2ccc(Cl)c(Cl)c2)C1 (stereo not given in full) | 1% |

| SMILES | Inhibition |
| --- | --- |
| CC(C)CCNC(=O)c1cnc2c(O)cccc2c1Nc1cccc(NC(=O)c2ccc(F)cc2)c1.O=C(O)C(F)(F)F | 43% |
| CC(NCCc1cccc(Cl)c1)C(O)c1ccc(OCCCCCCOc2ccc(C(O)C(C)NCCc3cccc(Cl)c3)cc2)cc1 (stereo not given) | 100% |
| CCCCOc1ccc(N2C(N)=NC(N)=NC2(C)C)cc1.Cl | 3% |
| CC(CN(C)C)C(=O)Nc1ccc(-c2ccc(-c3nc4cc(C(F)(F)F)ccc4[nH]3)cc2)cc1 (stereo not given) | 93% |
| Cc1nc(-c2nc(N3CCOCC3)ncc2-c2ccsc2)sc1C | 75% |
| COc1cc2c(cc1OC)CC(NCCCCCCNCCc1ccc(Cl)cc1)CC2.Cl (stereo not given) | 0% |
| COc1ccc(-c2ccccc2CNc2nc(NCCc3ccc(O)cc3)nc(N3CCNCC3)n2)cc1.O=C(O)C(F)(F)F | 3% |
| CCCOc1ccc(NC(=O)c2cccs2)cc1Cl | 86% |
| CCC(C)CN1CCN(c2cc(NC(=O)c3cccs3)ccn2)C(C)C1.O=C(O)C(F)(F)F (stereo not given) | 72% |
| CCCCN(C(=O)c1ccccc1Cl)c1nnc(-c2ccccc2C)s1 | 86% |
| OCCn1c(CNCCCNc2nc3ccccc3[nH]2)cc2c(Cl)cc(Cl)cc21 | 0% |
| O=[N+]([O-])c1ccc(/C=N/O)nc1 | 98% |
| COc1cc2nc(NCCc3ccccc3)nc(NCCc3ccccc3)c2cc1OC | 100% |
| O=C(NC1CC1)c1ccc(N2CCC(Cc3ccccc3)CC2)c([N+](=O)[O-])c1 | 83% |
| Cn1ccc2c3c(N)nc(N)nc3ccc21 | 17% |
| O=C(O)C(F)(F)F.c1cc(CNCCc2ccncc2)cc(-c2cccc(-c3nc4ccccc4[nH]3)c2)c1 | 88% |
| CCOc1ccc(OCC)c(N2CCN(CCCCNC(=O)c3ccc(NC(=O)c4ccc(Cl)cc4)cc3)CC2)c1 | 40% |
| O=C(Nc1ccc(C(F)(F)F)cc1)c1cccc(S(=O)(=O)NCC2CCCN(CC3CCCCC3)C2)c1.O=C(O)C(F)(F)F (stereo not given) | 4% |
| COCCN1CCC(N(CC2(O)CCN(c3ccc(C(F)(F)F)cc3)CC2)C(=O)Cn2c(SCc3cccc(F)c3F)cc(=O)c3ccccc32)CC1 | 75% |
| COc1cc2nc(N3CCC(c4ccccc4)CC3)nc(NCc3ccc(=O)[nH]c3)c2cc1OC | 58% |
